The list is not random: actives were taken first. Their share in the collection is about 21%.
NS1 inh: inhibitors of influenza NS1 protein function; AID 2326; actives 0.4% (n = 270,000); Potency, µM (top dose mostly 46.1 µM); also: actives are rising curves; nearly all actives have a fitted effect of over 50% in size
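OD600 was taken as the measure of yeast growth restored by compound in an NS1-expressing S. cerevisiae strain. Cells had been washed out of glucose medium and diluted 1:100 into galactose -URA medium, pH 6.0.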
Pf growth 96h: inhibits malaria parasite growth, 96 h | P. falciparum luciferase reporter growth, 96 h | Potency, µM (top dose mostly 28.7 µM), actives largely listed as inhibitors | actives 6.9% (n = 320,000); active = well fitted inhibition curve with a large enough effect; inconclusive = small, poorly fitted or top-dose-only effect, or another doubt; inactive = no such curve, though single readings can be large or run the other way
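96 h incubation, 37 C, 5% CO2, of luciferase-reporter P. falciparum-infected RBCs (2% hematocrit, 0.05% parasitemia final) with test compounds; endpoint luminescence.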
Pf growth 48h: P. falciparum growth inhibition at 48 hours (one generation); P. falciparum luciferase growth in erythrocytes, 48 h; actives 5.9% (n = 310,000); Potency, µM (top dose mostly 28.7 µM), most hits filed as inhibitors; AID 504832; active = well fitted inhibition curve with a large enough effect; inconclusive = small, poorly fitted or top-dose-only effect, or another doubt; inactive = no such curve, though single readings can be large or run the other way
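Here the parasites carry a stable luciferase gene and grow inside erythrocytes in Albumax-based RPMI medium with compound for one erythrocytic cycle. Activity is scored as loss of luminescent signal.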
Shiga inhibitor: Shiga toxin inhibition. inhibition, % at 38.7 µM. actives 9.2% (n = 290,000). Vero cells, Shiga toxin protein synthesis inhibition reporter. AID 2315; in the data active = inhibition mostly above about 28%, no sharp cut-off; inactive = mostly below about 43%
CHX counter: affects cycloheximide protein synthesis inhibition readout, counter-screen; max response, %; cell reporter, cycloheximide protein synthesis inhibition counterscreen; AID 2314; actives 12% (n = 300,000); in the data active = max response mostly above about 13%, no sharp cut-off; inactive = mostly below about 14%; also: read at 38.3 µM for the half of the compounds with a filed dose
SARS PLP yeast: blocks SARS-CoV papain-like protease in a yeast assay; S. cerevisiae expressing SARS-CoV PLpro, growth rescue; Potency, µM (doses to about 32.9 µM), hits mostly activators; actives 0.19% (n = 330,000); AID 485353; also: nearly all actives have a fitted effect of over 55% in size
Of the large screens only hits and unclear results are named; the others gave an inactive call. Unless noted, calls follow the shape of the full dose curve.

COc1cc(C(=O)Nc2ccc(NC(=O)C3CCCCC3)nc2)cc(OC)c1OC	Pf growth 96h inconclusive, Pf growth 48h inconclusive
Cc1cc(C)n2nc(-c3ccsc3-n3c(C)ccc3C)cc2n1	Pf growth 96h inconclusive, Pf growth 48h 13µM
Cc1ccc(NC(=O)c2ccc3c(c2)OCCO3)cc1C	none
CCOC(=O)c1c(NC(=O)Nc2ccccc2)sc(C)c1C	none
CCN(CC)CCC(O)(c1ccccc1)C1CCCCC1 (configuration not stated)	Pf growth 48h inconclusive (no result: Shiga inhibitor)
CCc1cccc(C)c1NC(=O)c1ccc2c(c1)CCN2S(C)(=O)=O	none
CCn1c(=O)cc(OCC(=O)NCCCN2CCCC2=O)c2ccccc21	Pf growth 96h inconclusive, Pf growth 48h inconclusive
CC(C)(C)c1[nH]nc2c1C(Cc1ccccc1)C(C#N)=C(N)O2 (configuration not stated)	Pf growth 48h 10µM
CCCCN1CC(O)=C(c2nc3ccccc3[nH]2)C1=N	CHX counter 47.1
CN(C(=O)COC(=O)c1ccccc1SCC(=O)N1CCCC1)C1(C#N)CCCCC1	Pf growth 96h inconclusive (no result: NS1 inh, Shiga inhibitor, CHX counter)
O=C(Nc1cccc(OC(F)(F)F)c1)c1ccc(Br)o1	Pf growth 96h inconclusive, Pf growth 48h inconclusive, CHX counter 40
CCCn1c(=O)c2c(nc3n2CCCN3Cc2ccccc2)n(C)c1=O	Pf growth 96h 13µM, Pf growth 48h inconclusive
CCCCCn1c(=N)n(CC(O)COc2ccccc2OC)c2ccccc21 (configuration not stated)	Pf growth 96h inconclusive, Pf growth 48h 4.7µM
COc1ccc(NC(=O)Nc2cccc3c2O[C@H](CN(C)S(=O)(=O)c2cn(C)cn2)[C@@H](C)CN([C@H](C)CO)C3=O)cc1	none (no result: NS1 inh, Pf growth 96h, Pf growth 48h, Shiga inhibitor, CHX counter)
CC(=O)c1c(C)nn(CC(=O)NC2CCCN(Cc3ccc(CC(C)C)cc3)C2)c1C (configuration not stated)	Pf growth 96h inconclusive, SARS PLP yeast inconclusive
O=C(Cn1cc2c(n1)CCCC2)Nc1ccccc1Cl	Pf growth 96h inconclusive, Pf growth 48h inconclusive
CCOC(=O)C1CCN(c2ncnc3c(C)csc23)CC1	Shiga inhibitor 67, CHX counter 48
COc1ccccc1N1CCN(C(=O)C(=O)c2cn(CC(=O)N3CCCC3)c3ccccc23)CC1	Pf growth 96h 9.28µM, Pf growth 48h inconclusive
CC(C)Nc1nnc(SCC(=O)N2CCN(C(=O)c3ccco3)CC2)s1	none (no result: NS1 inh, Shiga inhibitor, CHX counter)
O=C(Cn1cc2c(n1)CCCCC2)Nc1ccccc1Cl	Pf growth 96h inconclusive, Pf growth 48h inconclusive, CHX counter 12
O=C/C(=C\Nc1ccccn1)c1nc2ccccc2o1	Pf growth 48h inconclusive, Shiga inhibitor active, CHX counter 27
COC(=O)c1[nH]c(C)c(/C(O)=C2\C(=O)C(=O)N(CCN3CCOCC3)C2c2ccco2)c1C (configuration not stated)	none
CC(NC(=O)c1cc(F)c(F)c(F)c1F)c1ccc(-n2ccnc2)cc1 (configuration not stated)	Pf growth 48h inconclusive
N=c1oc2c3c4c(cc2cc1C(=O)Nc1ccccc1)CCCN4CCC3	NS1 inh inconclusive, Pf growth 96h 13µM, CHX counter 23 (no result: Pf growth 48h)
Cc1ccc(C(C)C)c(OCC(=O)NNC(=O)C(C(C)C)N2C(=O)c3ccccc3C2=O)c1 (configuration not stated)	none
CCCCOCC(O)CN1CCN(C(C)=O)CC1 (configuration not stated)	Pf growth 96h 8.3µM
Cn1c(=O)c2cn(-c3ccccc3)cc2n(C)c1=O	none
CN(C)CCCCOc1ccc(F)cc1	Pf growth 96h 11.7µM (no result: NS1 inh)
COc1ccccc1N1CCN(C2CCN(C(=O)c3ccc(F)cc3)CC2)CC1	none
CN(C)Cc1c(-c2ccc(Cl)cc2)nc2ccccn12	Shiga inhibitor 126, CHX counter 45
O=C(O)c1ccc(N=Nc2c(O)ccc3ncccc23)cc1	Pf growth 48h inconclusive, CHX counter 22
CC(C)(C)OC(=O)C1C(=O)CC(C)(O)C(C(=O)OC(C)(C)C)C1c1cccnc1 (configuration not stated)	Pf growth 96h inconclusive (no result: Pf growth 48h)
O=C(CCC(=O)c1cccs1)NCc1ccc(F)cc1	none (no result: Pf growth 48h)
COc1ccc(CN(C(=O)CNC(=O)c2ccco2)C(C(=O)NCC2CCCO2)c2ccccc2)cc1 (configuration not stated)	Pf growth 96h 2.33µM
Cc1cc(NC(=O)c2ccco2)ncc1NC(=O)Cc1ccccc1	Pf growth 96h 8.28µM, CHX counter 18.7
OC(COc1ccc2ccccc2c1)CN1CCCC1 (configuration not stated)	CHX counter 18.2
O=C(O)c1ccc(/C=C/c2nc3ccccc3c(=O)n2-c2ccc(Br)cc2)cc1	Pf growth 96h 13µM, Pf growth 48h inconclusive
Cc1cccc(NC(=O)CSc2ccc(-c3cccnc3)nn2)c1	Pf growth 96h 11.7µM, Pf growth 48h inconclusive
COC(=O)[C@H](CC(C)C)NC(=O)c1ccc(NC[C@@H](N)CS)cc1-c1cccc2ccccc12	none (no result: NS1 inh, Pf growth 96h, Pf growth 48h, SARS PLP yeast)
COc1ccc2c(c1)[nH]c1c(=O)n(/N=C/c3ccc(OC)c(COc4ccccn4)c3)cnc12	Shiga inhibitor 67.1
CC(=O)c1cccc(NC(=O)c2csc3c2CCCCC3)c1	Pf growth 96h inconclusive, Shiga inhibitor 55, CHX counter 37 (no result: NS1 inh)
CCNC(=S)N(CCc1c(C)[nH]c2ccccc12)Cc1cccnc1	none (no result: Pf growth 48h)
C=CCSc1nc2sc(C)c(C)c2c(=O)n1N	none
COc1ccccc1NC(=O)c1ccc(NC(=O)CSc2n[nH]c(N)n2)cc1	none
COc1cccc2cc(C(=O)NCc3ccccc3)c(=N)oc12	SARS PLP yeast inconclusive
N#C/C(=C\c1cn(Cc2ccc(F)cc2)c2ccccc12)C(=O)NCc1ccco1	Pf growth 96h inconclusive
COc1ccc(C2CC(c3cccs3)=NN2C(=O)c2ccc(Br)o2)cc1 (configuration not stated)	Pf growth 96h inconclusive, Pf growth 48h 1.65µM
CCCCOc1ccc(CSCCN=C(N)N)cc1	Pf growth 48h inconclusive, Shiga inhibitor 42.1, CHX counter 30.9
CC(C)CCN1CCN(Cc2cccn2-c2cccnc2)CC1CCO (configuration not stated)	Pf growth 96h inconclusive
CSc1ccc(-c2nc(CN(C)C3CCOC3)c(C)o2)cc1 (configuration not stated)	Pf growth 96h inconclusive, Shiga inhibitor 42.2, CHX counter 31.2
COc1cc(/C=N/NP(=S)(c2ccccc2)c2ccccc2)ccc1O	Pf growth 96h inconclusive (no result: Pf growth 48h)
COc1ccccc1NC(=O)C1CC(O)CN1C(=O)Oc1ccccc1 (configuration not stated)	none
O=C(NCCCN1CCOCC1)c1cc2ccccc2oc1=O	Pf growth 96h inconclusive
